Results as given in PubChem BioAssay AID1159580 (chemical genetic matrix, 2015).
Values joined by “and” are separate entries in the source; they are usually repeats but may differ in a detail not shown here. Equal values may be shown once. Out of some 5,500 compounds screened, about 2,000 (36%) were called active. Roughly 18% stayed inconclusive and do not appear here. Rule as the data show it: active = normalized growth mostly below about 0.91 (no sharp cut-off); inconclusive = no clear call, values can overlap the other calls; inactive = mostly above about 0.92. Some of the results follow.

Test: chemical genetic growth profiling, strain panel (AID 1159580);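 also: tested at 20 µM; growth read once vehicle control cultures reached saturation at 30 °C; 1 = growth at the plate median or of vehicle wells; lower values mean less growth of the strain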
Conditions: S. cerevisiae deletion strains, growth OD

Measured: normalized growth

C=C(C)[C@H]1COc2cc3oc(=O)ccc3cc2O1
inactive: locus YAL030W, strain snc1, hits give low values 0.933 | locus YBR171W, strain sec66, hits give low values 0.938 | locus YBR229C, strain ROT2, hits give low values 0.956 | locus YDL005C, strain med2, hits give low values 0.959 | locus YDL040C, strain nat1, hits give low values 0.957 | locus YDL185W, strain tfp1, hits give low values 0.924 | locus YDR001C, strain nth1, hits give low values 0.956 | locus YDR159W, strain sac3, hits give low values 0.905 | locus YDR195W, strain ref2 1.05 | locus YDR297W, strain sur2, hits give low values 0.956 | locus YDR334W, strain swr1, hits give low values 0.921 | locus YDR392W, strain spt3, hits give low values 0.775 | locus YEL037C, strain rad23, hits give low values 0.956 | locus YER111C, strain swi4, hits give low values 0.961 | locus YFR010W, strain ubp6, hits give low values 0.945 | locus YGL078C, strain dbp3, hits give low values 0.993 | locus YGL167C, strain pmr1, hits give low values 0.995 | locus YGL173C, strain kem1, hits give low values 0.906 | locus YGL227W, strain vid30, hits give low values 0.932 | locus YHR027C, strain rpn1, hits give low values 0.929 | locus YHR079C, strain IRE1 (second series), hits give low values 0.967 | locus YHR079C, strain IRE1, hits give low values 1.01 | locus YHR094C, strain hxt1, hits give low values 0.948 | locus YJL115W, strain asf1, hits give low values 0.977 | locus YJL134W, strain LCB3, hits give low values 0.934 | locus YJL154C, strain vps35, hits give low values 0.958
active: locus YAL021C, strain ccr4, hits give low values 0.52 | locus YAL026C, strain drs2, hits give low values 0.51 | locus YBL061C, strain skt5, hits give low values 0.213 | locus YBR009C, strain hhf1, hits give low values 0.811 | locus YBR021W, strain FUR4, hits give low values 0.116 | locus YBR023C, strain chs3, hits give low values 0.339 | locus YBR231C, strain swc5, hits give low values 0.786 | locus YBR279W, strain paf1, hits give low values 0.931 | locus YCL011C, strain gbp2, hits give low values 0.852 | locus YCL016C, strain dcc1, hits give low values 0.736 | locus YCL029C, strain bik1, hits give low values 0.72 | locus YCL061C, strain MRC1, hits give low values 0.793 | locus YCL069W, strain vba3, hits give low values 0.783 | locus YCR088W, strain abp1, hits give low values 0.814 | locus YDL035C, strain GPR1, hits give low values 0.491 | locus YDL074C, strain BRE1, hits give low values 0.465 | locus YDL101C, strain DUN1, hits give low values 0.36 | locus YDL192W, strain arf1, hits give low values 0.111 | locus YDR069C, strain doa4, hits give low values 0.888 | locus YDR101C, strain arx1, hits give low values 0.724 | locus YDR137W, strain rgp1, hits give low values 0.279 | locus YDR150W, strain NUM1, hits give low values 0.53 | locus YDR162C, strain NBP2, hits give low values 0.0606 | locus YDR318W, strain mcm21, hits give low values 0.62 | locus YDR335W, strain msn5, hits give low values 0.857 | locus YDR388W, hits give low values 0.515 | locus YDR502C, strain sam2, hits give low values 0.387 | locus YEL003W, strain gim4, hits give low values 0.911 | locus YEL061C, strain CIN8 (second series), hits give low values 0.447 | locus YER015W, strain faa2, hits give low values 0.9 | locus YER016W, strain bim1, hits give low values 0.791 | locus YER110C, hits give low values 0.747 | locus YER155C, strain BEM2 (second series), hits give low values 0.444 | locus YER155C, strain BEM2, hits give low values 0.879 | locus YER167W, strain BCK2, hits give low values 0.671 | locus YGL086W, strain mad1, hits give low values 0.578 | locus YGL240W, strain doc1, hits give low values 0.756 | locus YGL248W, strain PDE1, hits give low values 0.385 | locus YGL253W, strain hxk2, hits give low values 0.466 | locus YGR135W, strain pre9, hits give low values 0.574 | locus YGR252W, strain gcn5, hits give low values 0.28 | locus YHR013C, strain ard1, hits give low values 0.692 | locus YHR030C, strain SLT2, hits give low values 0.272 | locus YHR129C, strain ARP1, hits give low values 0.554 | locus YHR142W, strain chs7, hits give low values 0.148 | locus YHR200W, strain rpn10, hits give low values 0.572 | locus YIL066C, strain RNR3, hits give low values 0.407 | locus YIL073C, strain SPO22, hits give low values 0.16 | locus YIL125W, strain kgd1, hits give low values 0.916 | locus YIR030C, strain dcg1, hits give low values 0.819 | locus YJL092W, strain hpr5, hits give low values 0.903 | locus YJL095W, strain BCK1 (second series), hits give low values 0.107 | locus YJL095W, strain BCK1, hits give low values 0.0661 and 0.314 | locus YJL129C, strain trk1, hits give low values 0.452 | locus YJL164C, strain tpk1, hits give low values 0.871 | locus YJL166W, strain qcr8, hits give low values 0.662 | locus YJL168C, strain set2, hits give low values 0.887 | locus YJL187C, strain SWE1 (second series), hits give low values 0.635 | locus YJL187C, strain SWE1, hits give low values 0.886
